Laboratory results as given in PubChem BioAssay (Tox21).
Records with an inconclusive call do not appear. The source made the active and inactive calls. The call rests on the fitted dose curve; in most records, active means well fitted curve in the direction sought with a large enough effect in the repeat runs; inconclusive means weak or mixed curves; inactive means no such curve, though single readings can be large; an effect the other way counts as inactive or inconclusive.

Tests used:
[1] = qHTS RealTime-Glo MT Cell Viability Assay in HEK293 cells - 32 hour (AID 1224868); further: top concentration of the series differs between compounds; nearly all actives have a fitted effect of over 50% in size
Outline: (§1)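 Tox21 10K qHTS, HEK293, 600 cells/well, RealTime-Glo reagent co-dispensed with cells; 5 h preincubation, compound by pintool, 37 C, luminescence at 0–40 h.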

[2] = A CellTox Green Cytotoxicity Assay to monitor cytotoxicity in HEK293 cells - 0 hour (AID 1224869); further: nearly all actives have a fitted effect of over 50% in size; further: potency means the concentration at half of the fitted maximal effect
Outline: (§2)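 Homogeneous no-lysis format: HEK293 cell suspension mixed with CellTox Green reagent, seeded, incubated 5 h at 37 C/5% CO2, then dosed by pintool with compound in DMSO.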

[3] = qHTS RealTime-Glo MT Cell Viability Assay in HepG2 cells - 40 hour (AID 1224870); further: nearly all actives have a fitted effect of over 50% in size
Outline: (§3)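 HepG2 cells (600/well) mixed with RealTime-Glo MT reagent, settled 5 h at 37 C/5% CO2 before compound addition. Nonlytic NanoLuc luminescence from viable-cell prosubstrate reduction read repeatedly during 40 h treatment at 37 C.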

[4] = A CellTox Green Cytotoxicity Assay to monitor cytotoxicity in HEK293 cells - 40 hour (AID 1224871); further: nearly all actives have a fitted effect of over 45% in size; further: potency means the concentration at half of the fitted maximal effect
Outline: as §2

[5] = qHTS RealTime-Glo MT Cell Viability Assay in HepG2 cells - 8 hour (AID 1224873); further: nearly all actives have a fitted effect of over 55% in size
Outline: as §3

[6] = qHTS RealTime-Glo MT Cell Viability Assay in HEK293 cells - 40 hour (AID 1224874); settings: RealTime-Glo luminescence; max response: stronger effect = lower value; further: nearly all actives have a fitted effect of over 50% in size
Outline: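 Measured as luminescence from the same continuously cultured HEK293 wells at successive time points (0, 8, 16, 24, 32, 40 h) after compound addition. Reagent present from seeding; dosing at 5 h; incubation 37 C.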

[7] = A CellTox Green Cytotoxicity Assay to monitor cytotoxicity in HEK293 cells - 24 hour (AID 1224875); further: nearly all actives have a fitted effect of over 45% in size; further: potency means the concentration at half of the fitted maximal effect
Outline: as §2

[8] = A CellTox Green Cytotoxicity Assay to monitor cytotoxicity in HepG2 cells - 16 hour (AID 1224876); further: nearly all actives have a fitted effect of over 45% in size; further: potency means the concentration at half of the fitted maximal effect
Outline: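 Fluorescent DNA-binding dye, 600 HepG2 cells/well, 5 h preincubation then compound in DMSO; same plates read at 0–40 h, 37 C.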

[9] = qHTS RealTime-Glo MT Cell Viability Assay in HepG2 cells - 32 hour (AID 1224877); further: nearly all actives have a fitted effect of over 55% in size
Outline: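 Cells + NanoLuc/prosubstrate dispensed (600 cells/well) → 5 h at 37 C/5% CO2 → compounds in DMSO transferred → 40 h incubation at 37 C, luminescence read at 0, 8, 16, 24, 32, 40 h.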

[10] = qHTS RealTime-Glo MT Cell Viability Assay in HEK293 cells - 16 hour (AID 1224872)
Outline: as §1
On the % scale 0 is the no-effect control and ±100 the full control effect.

CCCCSCCCC
inactive: Potency [1] | Potency [2] | outcome [3] | Potency [4] | outcome [5] | max response [6] 1.22% | Potency [7] | Potency [8] | outcome [9]

O=C(O)CCCCCC(=O)O
active: Potency [4] 22 µM
inactive: Potency [1] | Potency [2] | outcome [3] | Potency [10] | outcome [5] | Potency [8] | outcome [9]

Cn1nnc2c(C(N)=O)ncn2c1=O
inactive: Potency [1] | Potency [2] | outcome [3] | Potency [4] | Potency [10] | outcome [5] | Potency [7] | Potency [8] | outcome [9]

CCc1occc(=O)c1O
inactive: Potency [1] | Potency [2] | outcome [3] | Potency [4] | Potency [10] | outcome [5] | Potency [7] | Potency [8] | outcome [9]

CCCCCC/C=C/C(=O)OC
inactive: Potency [1] | Potency [2] | outcome [3] | Potency [10] | outcome [5] | outcome [9]

COS(=O)(=O)O
inactive: Potency [1] | Potency [2] | outcome [3] | Potency [4] | outcome [5] | max response [6] -1.57% | Potency [7] | outcome [9]

O/N=C/C=N/O
inactive: Potency [2] | outcome [3] | Potency [4] | Potency [10] | outcome [5] | max response [6] 0.715% | Potency [7] | Potency [8] | outcome [9]

O=C(CN1CCNCC1)NC1CCCCC1
inactive: Potency [1] | Potency [2] | outcome [3] | Potency [4] | outcome [5] | Potency [7] | Potency [8] | outcome [9]

CCCCCCCCCOC(=O)CCCCC(=O)OCCCCCCC
inactive: Potency [1] | outcome [3] | outcome [5] | max response [6] 0.901% | outcome [9]
active: Potency [2] 43.6 µM | Potency [4] 24.5 µM | Potency [7] 24.5 µM | Potency [8] 24.5 µM

CC(CO)(CO)CO
inactive: Potency [2] | outcome [3] | Potency [4] | Potency [10] | outcome [5] | max response [6] 2.55% | Potency [7] | Potency [8] | outcome [9]

CC(C)(C)NC[C@H](O)COc1cccc2c1CCCC2=O
inactive: Potency [1] | outcome [3] | Potency [10] | outcome [5] | Potency [8] | outcome [9]

COc1ccc2c(c1)c1c3n2CCN(C)C3=NCC1
inactive: Potency [2] | outcome [3] | Potency [4] | Potency [10] | outcome [5] | max response [6] 17.6% | Potency [7] | Potency [8] | outcome [9]

CC(C)NCC(O)c1ccc2ccccc2c1 (stereo not drawn)
inactive: Potency [2] | outcome [3] | Potency [4] | Potency [10] | outcome [5] | max response [6] -5.31% | Potency [7] | Potency [8] | outcome [9]
